# Assay results reported in PubChem BioAssay (NCATS).
# Several values for one entry are separate records, joined by “and”; a condition that tells them apart may be missing. Equal entries are not always repeated. Results filed as inconclusive are left out. Where a call stands in place of a potency, no number is given. The source holds several records for some structures; these can differ, active in one and inactive in another. Activity calls are given as the source filed them. Unless noted, calls come from the whole dose curve; as a rule, active = well fitted curve in the direction sought with a large enough effect; inconclusive = small, poorly fitted or top-dose-only effect, or another doubt; inactive = no such curve, though single readings can be large; an effect the other way counts as inactive or inconclusive.
# Assays:
# [1] = molecular target: Guanine nucleotide-binding protein G(i) subunit alpha-1 (Homo sapiens) (UniProt P63096); assay: qHTS Assay for Inhibitors of RGS12 GoLoco Motif Activity (Green Fluorophore) (AID 879);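 note: negative values mean loss of peptide binding seen as reduced polarization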
# How it was run: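 A drop in FITC polarization marked displacement of the FITC-tagged RGS12 GoLoco peptide (10 nM) from Gαi1 (50 nM). Compounds were incubated 10 min at room temperature in Tris pH 7.5 buffer containing 150 mM NaCl, 0.1 mM GDP and 0.05% NP40; unlabeled peptide titration served as control.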
# [2] = molecular target: Cytochrome P450 3A4 (Homo sapiens) (UniProt P08684); assay: qHTS Assay for Inhibitors and Substrates of Cytochrome P450 3A4 (AID 884); note: nearly all actives have a fitted effect of over 50% in size; note: potency is the fitted concentration of half-maximal effect
# How it was run: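 Luminescent readout of luciferin produced by CYP3A4 (20 nM) dealkylation of Luciferin-PPXE, 25 uM (its KM). NADPH-driven reaction ran 60 min at RT after 10 min compound preincubation; data scaled to 57 uM ketoconazole as 100% inhibition.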
# [3] = molecular target: Muscarinic acetylcholine receptor M1 (Rattus norvegicus) (UniProt P08482); assay: qHTS Assay for Antagonists of Acetylcholine Muscarinic M1 Receptor: Kinetic Measurement of Intracellular Calcium Response (AID 943);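 note: Fluo-4 calcium signal as peak divided by basal fluorescence over 4 min; series mostly up to about 35 µM; nearly all actives have a fitted effect of over 75% in size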
# How it was run: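 Read-out: peak over basal Fluo-4 fluorescence, kinetic at 1 Hz for 4 min after EC80 carbachol (100 nM final). Rat M1-CHO cells, dye loaded 1 h at 37C, compound added 10 min before agonist.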
# [4] = molecular target: Pyruvate kinase (Leishmania mexicana) (UniProt Q27686); assay: qHTS Validation Assay for Inhibitors of Leishmania Mexicana Pyruvate Kinase (AID 945)
# How it was run: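 LmPYK E451W 0.2 nM; 0.5 mM PEP, 0.1 mM ADP, 7 mM MgCl2, 50 mM KCl, imidazole pH 7.2, 0.01% Tween 20, 0.05% BSA; 1 h RT; PKLight luminescence; DMSO-normalized.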
# [5] = molecular target: Cytochrome P450 2C9 (Homo sapiens) (UniProt P11712); assay: qHTS Assay for Inhibitors and Substrates of Cytochrome P450 2C9 (AID 883); note: nearly all actives have a fitted effect of over 60% in size; note: potency is the fitted concentration of half-maximal effect
# How it was run: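 Human CYP2C9 (10nM) hydroxylated Luciferin-H (100uM, at its KM) to luciferin in 25mM KPO4. Compound was preincubated 10 min at 37C, then NADPH regeneration started a 60 min reaction at 37C. Luminescence was read after detection reagent, normalized to 57uM sulphaphenazole.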
# [6] = molecular target: Cytochrome P450 3A4 (Homo sapiens) (UniProt P08684); assay: qHTS Assay for Activators of Cytochrome P450 3A4 (AID 885); note: nearly all actives have a fitted effect of over 65% in size
# How it was run: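 Luminescent readout of luciferin formed from 25 uM Luciferin-PPXE (KM level) by 20 nM CYP3A4 in 200 mM KPO4, with 60 min NADPH-driven reaction at room temperature after 10 min compound exposure. Ketoconazole (57 uM) defined 100% inhibition.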
# [7] = Confirmation and Secondary Assay for Modulators of Hemoglobin Beta Chain Splicing at IVS2 654 locus (AID 910);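 note: per-well total GFP intensity by laser scanning cytometry after 2-day treatment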
# How it was run: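 HeLa cells stably carrying EGFP interrupted by mutant beta-globin IVS2-654 intron (CMV-driven) were treated with compound for 2 days at 37C; corrected splicing was scored as total peak GFP intensity per well (488 nm excitation, 500-520 nm emission).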
# [8] = Confirmation and Secondary Assay for Modulators of Hemoglobin Beta Chain Splicing at IVS2 705 locus (AID 930);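 note: HeLa cells stably expressing the EGFP-705 splicing reporter; series mostly up to about 46 µM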
# How it was run: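 HeLa cells stably carrying EGFP interrupted by mutant beta-globin IVS2-705 intron (CMV-driven) were seeded at 500 cells/well, treated next day with compound for 2 days at 37C; corrected splicing restores EGFP, read as total peak GFP intensity per well.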
# [9] = qHTS Assay for Identification of Small Molecule Agonists for Thrombopoietin (TPO) Signaling Pathway (AID 917)
# How it was run: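 First, Ba/F3 cells with human TPO receptor were held overnight without IL-3. Next, compounds and TPO (26 pM final) were added. After 24 hrs at 37 C, luciferase detection reagent was added and luminescence measured following 10 min at room temperature.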
# [10] = molecular target: Cytochrome P450 2C19 (Homo sapiens) (UniProt P33261); assay: qHTS Assay for Inhibitors and Substrates of Cytochrome P450 2C19 (AID 899); note: potency is the fitted concentration of half-maximal effect; nearly all actives have a fitted effect of over 60% in size
# How it was run: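 Human CYP2C19 (5nM) with Luciferin-H EGE at 10uM (its KM) in 50mM KPO4 was preincubated with compound for 10 min at 37C. NADPH regeneration started a 60 min 37C reaction. Luciferin was read by luminescence, normalized to 57uM ketoconazole.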
# [11] = molecular target: Cytochrome P450 2D6 (Homo sapiens) (UniProt P10635); assay: qHTS Assay for Inhibitors and Substrates of Cytochrome P450 2D6 (AID 891); note: nearly all actives have a fitted effect of over 60% in size; note: potency is the fitted concentration of half-maximal effect
# How it was run: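 Luminescent read-out of luciferin formed by 5 nM human CYP2D6 demethylating 30 uM Luciferin-ME EGE (Km level) over 60 min at room temperature after NADPH regeneration addition. Data normalized to full inhibition by 1.43 uM quinidine.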
# [12] = molecular target: Muscarinic acetylcholine receptor M1 (Rattus norvegicus) (UniProt P08482); assay: qHTS Assay for Antagonists of Acetylcholine Muscarinic M1 Receptor: Measurement of IP-One Response (AID 944); note: nearly all actives have a fitted effect of over 75% in size
# How it was run: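 Read-out: HTRF competition between d2-IP1 and Eu-cryptate anti-IP1 antibody, emission 620 and 665 nm. Stimulus was carbachol, EC80 (200 nM), for 30 min in M1-CHO cells (rat receptor), after 10 min compound pre-treatment.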
# [13] = qHTS Assay for Identification of Small Molecule Antagonists for NFkB Signaling Pathway (AID 895; active = well fitted inhibition curve with a large enough effect in the signal ratio, with a control signal flat, not every such curve was filed as active; the % refers to the signal ratio; note: potency is the fitted concentration of half-maximal effect)
# How it was run: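 NFkB-bla ME-180 cervical carcinoma cells with beta-lactamase reporter under NFkB response element; compounds added, then TNF alpha at 10 pM final (EC50), 5 h at 37 C. LiveBLAzer substrate 2 h, room temperature; emission 460/530 nm at 405 nm excitation.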
# [14] = qHTS Assay for Identification of Small Molecule Antagonists for Thrombopoietin (TPO) Signaling Pathway (AID 918); conditions: TPO-dependent cell signaling reporter, antagonist mode; note: potency is the fitted concentration of half-maximal effect; nearly all actives have a fitted effect of over 60% in size
# How it was run: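 Luminescence read-out: GPIIb-promoter luciferase in Ba/F3 cells carrying human TPO receptor. Compounds added with 26 pM TPO (EC50), 24 hrs, 37 C, 5% CO2; cells deprived of IL-3 overnight beforehand. Inhibition of signal scored.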
# [15] = qHTS Assay for Identification of Small Molecule Agonists for Hypoxia Response Element Signaling Pathway (AID 914; active = well fitted activation curve with a large enough effect in the signal ratio, with a control signal flat, not every such curve was filed as active; the % refers to the signal ratio); conditions: ME-180 HRE-bla reporter, beta-lactamase ratio, CoCl2, 17 h; stronger effect = higher value
# How it was run: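 ME-180 cells carrying an HRE-driven beta-lactamase reporter were treated with compounds in a titration series plus an EC50 level of CoCl2 for 17 h at 37 degrees Celsius; CCF4 readout as the 460nm/530nm ratio gave AC50 values.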
# Chain of Guanine nucleotide-binding protein G(i) subunit alpha-1 (Homo sapiens) (P63096 whole entry, looked up): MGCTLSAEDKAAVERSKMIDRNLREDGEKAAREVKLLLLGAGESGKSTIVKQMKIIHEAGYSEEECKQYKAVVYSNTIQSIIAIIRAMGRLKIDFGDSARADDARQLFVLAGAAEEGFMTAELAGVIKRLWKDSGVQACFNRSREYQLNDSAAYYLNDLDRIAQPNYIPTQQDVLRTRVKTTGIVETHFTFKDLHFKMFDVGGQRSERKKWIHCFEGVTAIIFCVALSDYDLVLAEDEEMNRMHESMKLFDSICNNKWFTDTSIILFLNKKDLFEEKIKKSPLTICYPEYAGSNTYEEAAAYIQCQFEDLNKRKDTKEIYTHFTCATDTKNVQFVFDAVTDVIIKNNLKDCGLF
# Chain of Pyruvate kinase (Leishmania mexicana) (Q27686 2-499 E452W): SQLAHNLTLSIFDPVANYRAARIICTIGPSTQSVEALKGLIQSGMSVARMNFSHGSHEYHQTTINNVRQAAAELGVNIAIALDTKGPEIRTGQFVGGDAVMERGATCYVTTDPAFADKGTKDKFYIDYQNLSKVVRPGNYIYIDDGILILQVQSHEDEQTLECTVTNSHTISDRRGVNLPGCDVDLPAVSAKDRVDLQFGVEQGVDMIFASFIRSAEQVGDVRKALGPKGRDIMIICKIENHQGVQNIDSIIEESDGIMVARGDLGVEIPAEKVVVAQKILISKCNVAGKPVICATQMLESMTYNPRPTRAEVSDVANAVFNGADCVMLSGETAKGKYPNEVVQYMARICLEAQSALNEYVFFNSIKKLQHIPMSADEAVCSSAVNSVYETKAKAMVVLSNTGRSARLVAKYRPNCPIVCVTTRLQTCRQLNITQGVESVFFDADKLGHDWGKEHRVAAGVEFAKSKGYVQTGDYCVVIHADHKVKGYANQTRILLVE
# Chain of Cytochrome P450 2C19 (Homo sapiens) (P33261 whole entry, looked up): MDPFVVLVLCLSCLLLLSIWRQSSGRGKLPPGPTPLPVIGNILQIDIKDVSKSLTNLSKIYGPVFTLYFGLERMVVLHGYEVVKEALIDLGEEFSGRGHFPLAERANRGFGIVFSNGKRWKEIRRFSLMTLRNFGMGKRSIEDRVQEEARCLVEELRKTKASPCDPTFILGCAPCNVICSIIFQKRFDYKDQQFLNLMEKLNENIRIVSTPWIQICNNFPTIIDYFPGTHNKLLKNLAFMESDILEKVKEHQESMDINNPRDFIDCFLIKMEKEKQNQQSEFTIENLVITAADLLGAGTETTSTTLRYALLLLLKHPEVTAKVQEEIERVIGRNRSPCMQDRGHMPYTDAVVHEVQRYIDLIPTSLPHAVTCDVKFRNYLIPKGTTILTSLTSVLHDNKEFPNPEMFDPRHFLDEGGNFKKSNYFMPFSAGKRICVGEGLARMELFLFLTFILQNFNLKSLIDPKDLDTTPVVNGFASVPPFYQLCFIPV
# Chain of Cytochrome P450 3A4 (Homo sapiens) (P08684 whole entry, looked up): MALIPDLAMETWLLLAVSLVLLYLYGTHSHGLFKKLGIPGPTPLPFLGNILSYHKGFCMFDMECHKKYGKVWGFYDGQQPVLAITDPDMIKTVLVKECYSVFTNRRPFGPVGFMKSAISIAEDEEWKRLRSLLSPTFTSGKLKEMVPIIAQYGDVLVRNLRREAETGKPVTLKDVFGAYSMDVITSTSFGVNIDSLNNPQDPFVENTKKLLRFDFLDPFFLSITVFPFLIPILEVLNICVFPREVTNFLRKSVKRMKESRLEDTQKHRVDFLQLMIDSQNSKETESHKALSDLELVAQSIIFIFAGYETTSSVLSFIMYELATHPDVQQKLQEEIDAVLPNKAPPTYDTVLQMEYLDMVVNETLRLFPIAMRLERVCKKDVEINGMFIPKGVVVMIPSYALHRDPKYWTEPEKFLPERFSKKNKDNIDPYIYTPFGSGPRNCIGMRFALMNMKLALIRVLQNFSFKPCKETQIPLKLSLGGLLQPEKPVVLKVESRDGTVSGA
# Chain of Cytochrome P450 2C9 (Homo sapiens) (P11712 whole entry, looked up): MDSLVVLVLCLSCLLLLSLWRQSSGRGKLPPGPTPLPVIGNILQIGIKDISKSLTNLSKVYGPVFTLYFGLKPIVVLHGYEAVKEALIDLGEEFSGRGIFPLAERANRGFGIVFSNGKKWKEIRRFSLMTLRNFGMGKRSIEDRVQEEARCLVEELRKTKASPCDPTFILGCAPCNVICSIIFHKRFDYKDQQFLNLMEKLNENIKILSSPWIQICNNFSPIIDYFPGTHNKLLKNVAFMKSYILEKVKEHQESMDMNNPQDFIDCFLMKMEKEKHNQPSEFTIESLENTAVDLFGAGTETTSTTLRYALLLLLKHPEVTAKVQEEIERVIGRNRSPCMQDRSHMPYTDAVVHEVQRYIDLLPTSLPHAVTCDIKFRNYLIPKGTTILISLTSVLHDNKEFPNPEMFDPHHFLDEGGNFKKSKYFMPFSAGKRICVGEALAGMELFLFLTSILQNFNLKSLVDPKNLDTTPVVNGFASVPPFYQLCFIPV
# Chain of Cytochrome P450 2D6 (Homo sapiens) (P10635 whole entry, looked up): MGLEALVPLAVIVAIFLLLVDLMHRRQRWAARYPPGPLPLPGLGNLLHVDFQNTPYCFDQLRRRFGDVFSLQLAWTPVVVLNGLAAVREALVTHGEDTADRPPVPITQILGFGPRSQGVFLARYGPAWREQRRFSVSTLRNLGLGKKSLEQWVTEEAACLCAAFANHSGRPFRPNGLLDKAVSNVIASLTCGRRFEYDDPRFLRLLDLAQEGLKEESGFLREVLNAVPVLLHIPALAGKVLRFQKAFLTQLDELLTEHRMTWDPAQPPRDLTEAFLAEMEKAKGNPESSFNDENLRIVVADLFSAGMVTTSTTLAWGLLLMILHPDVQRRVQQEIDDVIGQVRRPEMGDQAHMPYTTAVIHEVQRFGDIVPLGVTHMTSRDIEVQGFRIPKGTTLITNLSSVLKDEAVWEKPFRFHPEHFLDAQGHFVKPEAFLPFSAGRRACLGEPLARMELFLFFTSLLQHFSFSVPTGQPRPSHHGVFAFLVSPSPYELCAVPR
# Chain of Muscarinic acetylcholine receptor M1 (Rattus norvegicus) (P08482 whole entry, looked up): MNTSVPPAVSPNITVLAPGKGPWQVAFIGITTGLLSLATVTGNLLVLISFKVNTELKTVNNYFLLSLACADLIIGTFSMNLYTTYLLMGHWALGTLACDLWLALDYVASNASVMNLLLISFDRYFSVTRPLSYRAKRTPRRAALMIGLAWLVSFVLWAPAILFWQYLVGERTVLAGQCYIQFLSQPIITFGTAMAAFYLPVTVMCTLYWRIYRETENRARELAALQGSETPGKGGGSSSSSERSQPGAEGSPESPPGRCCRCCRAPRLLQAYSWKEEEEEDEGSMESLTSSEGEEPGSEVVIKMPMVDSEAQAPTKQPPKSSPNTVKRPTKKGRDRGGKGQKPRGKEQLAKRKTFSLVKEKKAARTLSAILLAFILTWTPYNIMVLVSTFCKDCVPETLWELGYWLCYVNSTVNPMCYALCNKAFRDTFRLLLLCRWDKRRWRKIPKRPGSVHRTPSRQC
smiles,measurement,setting,value
CC(=O)N[C@@H](CS)C(=O)O,outcome,[1],inactive
same,Potency,[2],inactive
same,outcome,[3],inactive
same,Potency,[4],inactive
COc1ccc(-c2coc3cc(O)ccc3c2=O)cc1,Potency,[5],inactive
same,Potency,[2],inactive
same,outcome,[6],inactive
same,outcome,[7],inactive
same,outcome,[8],inactive
CC(C)NCC(O)COc1cccc2[nH]ccc12 (stereo unspecified),outcome,[1],inactive
same,outcome,[7],inactive
same,Potency,[9],inactive
same,outcome,[8],inactive
same,Potency,[4],inactive
O=C1C(Cl)=C(NCCN2CCOCC2)C(=O)c2ncccc21,Potency,[2],2.51 µM (active)
same,outcome,[6],inactive
CS(=O)c1ccc(-c2nc(-c3ccc(F)cc3)c(-c3ccncc3)[nH]2)cc1 (stereo unspecified),Potency,[5],2000 nM (active)
same,outcome,[6],inactive
same,Potency,[10],39.8 nM (active)
COc1ccc(-c2coc3cc(O)cc(O)c3c2=O)cc1,Potency,[5],inactive
same,Potency,[2],20 µM (active)
same,outcome,[6],inactive
same,Potency,[11],31.6 µM (active)
same,Potency,[10],7940 nM (active)
same,outcome,[7],inactive
same,outcome,[8],inactive
Clc1ccc(Cn2c(CN3CCCC3)nc3ccccc32)cc1,outcome,[1],inactive
same,outcome,[6],inactive
same,Potency,[11],1.26 µM (active) and 794 nM (active)
same,Potency,[10],199 nM (active)
same,Potency,[9],inactive
same,outcome,[12],inactive
same,Potency,[4],inactive
c1ccc2c(Cc3c[nH]c4ccccc34)c[nH]c2c1,outcome,[6],inactive
same,outcome,[7],inactive
same,outcome,[8],inactive
O=c1cc(-c2ccccc2)oc2cc(O)cc(O)c12,Potency,[2],7.94 µM (active) and inactive and 2.51 µM (active)
same,outcome,[6],inactive
same,Potency,[10],794 nM (active)
same,outcome,[7],inactive
same,outcome,[8],inactive
O=C(O)CCc1nc(-c2ccccc2)c(-c2ccccc2)o1,outcome,[1],inactive
same,outcome,[7],inactive
same,Potency,[9],inactive
same,outcome,[8],inactive
same,Potency,[4],inactive
CC1(C)CCC2=C(O1)c1ccccc1C(=O)C2=O,outcome,[1],inactive
same,Potency,[13],8910 nM (active)
same,Potency,[14],1580 nM (active)
same,Potency,[4],inactive
C[C@]12CCC3c4ccc(O)cc4CCC3C1CCC2=O (stereo partly specified),outcome,[7],inactive
same,outcome,[8],inactive
Nc1ncnc2c1ncn2[C@@H]1O[C@H](CO)C[C@@H]1O,Potency,[2],inactive
CCCCCCCCCCCC1=C(O)C(=O)C=C(O)C1=O,Potency,[5],25100 nM (active)
same,Potency,[2],inactive
same,Potency,[11],inactive and 2 µM (active)
same,outcome,[7],inactive
same,outcome,[8],inactive
c1cc(-c2sc(-c3ccncc3)c(-c3ccncc3)c2-c2ccncc2)ccn1,Potency,[5],2000 nM (active)
same,Potency,[2],0.316 µM (active)
same,"activity change, positive = activation",[6],-102% [at 11.4 µM] (inactive)
same,Potency,[10],1580 nM (active)
same,activation,[15],-25.7% (inactive)
O=C1C[C@@H](c2ccc(O)cc2)Oc2cc(O)cc(O)c21,Potency,[11],inactive
COc1ccc(Cc2nccc3cc(OC)c(OC)cc23)cc1OC,outcome,[1],inactive
same,Potency,[4],inactive
COc1ccc(C2Sc3ccccc3N(CCN(C)C)C(=O)C2OC(C)=O)cc1 (stereo unspecified),outcome,[7],inactive
same,outcome,[8],inactive
O=c1cc(-c2ccccc2)oc2cc(O)c(O)c(O)c12,Potency,[5],5010 nM (active)
same,outcome,[6],inactive
same,Potency,[11],31.6 µM (active)
same,Potency,[10],5010 nM (active)
same,outcome,[7],inactive
NC(N)=Nc1nc(CSCC/C(N)=N/S(N)(=O)=O)cs1,outcome,[1],inactive
same,Potency,[9],inactive
same,Potency,[4],inactive
